{"source": "the supplement of paper PMC4962491", "tested_on": "FaDu", "assay": "mitochondrial oxygen consumption rate normalised to cell number, Z score vs plate DMSO wells; higher = higher oxygen consumption (negative = OCR reduction)", "conditions": "treatment time 24 h, assay medium: 5 mM glucose, 5 mM pyruvate, 4 mM glutamine", "description": "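Secondary screen: FaDu cells were incubated 24 h with the top 130 primary hits at 0.08, 0.4, 2 or 10 uM. Mitochondrial-specific OCR (basal minus antimycin A) was measured on a Seahorse XF96 in medium with 5 mM glucose, 5 mM pyruvate and 4 mM glutamine and normalised to Hoechst cell number. OCR score = (OCR - mean of plate DMSO wells) / SD of plate DMSO wells. Three repeats.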", "note": "± gives the standard deviation of the averaged measurements.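 Also: compound exposure in DMEM (4 mM L-glutamine, 5 mM glucose), antimycin A injected at 2 µM after the basal reading and its residual OCR subtracted from basal.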", "data": [{"smiles": "CCCCCCCCCCCCCCCC[n+]1ccccc1", "values": [{"measurement": "mitochondrial oxygen consumption rate normalised", "setting": "0.08 µM", "result": "-1.4 ± 1.2"}, {"measurement": "mitochondrial oxygen consumption rate normalised", "setting": "0.4 µM", "result": "-7.98 ± 1.3"}, {"measurement": "mitochondrial oxygen consumption rate normalised", "setting": "2 µM", "result": "-12.98 ± 0.12"}]}, {"smiles": "CC[C@H]1CN2CCc3cc(OC)c(OC)cc3[C@@H]2C[C@@H]1C[C@H]1NCCc2cc(OC)c(OC)cc21", "values": [{"measurement": "mitochondrial oxygen consumption rate normalised", "setting": "0.08 µM", "result": "-2.43 ± 0.17"}, {"measurement": "mitochondrial oxygen consumption rate normalised", "setting": "0.4 µM", "result": "-3.08 ± 0.73"}, {"measurement": "mitochondrial oxygen consumption rate normalised", "setting": "2 µM", "result": "-9.68 ± 0.42"}, {"measurement": "mitochondrial oxygen consumption rate normalised", "setting": "10 µM", "result": "-11.8 ± 0.41"}]}, {"smiles": "CC(C)[N+](C)(CCC(C(N)=O)(c1ccccc1)c1ccccc1)C(C)C", "values": [{"measurement": "mitochondrial oxygen consumption rate normalised", "setting": "0.08 µM", "result": "-0.746 ± 1.7"}, {"measurement": "mitochondrial oxygen consumption rate normalised", "setting": "0.4 µM", "result": "0.934 ± 0.43"}, {"measurement": "mitochondrial oxygen consumption rate normalised", "setting": "2 µM", "result": "0.355 ± 1.3"}, {"measurement": "mitochondrial oxygen consumption rate normalised", "setting": "10 µM", "result": "-0.361 ± 2"}]}, {"smiles": "C=C1C[C@@H]2[C@H](CC[C@]3(C)C(=O)CC[C@@H]23)[C@@]2(C)C=CC(=O)C=C12", "values": [{"measurement": "mitochondrial oxygen consumption rate normalised", "setting": "0.08 µM", "result": "-0.364 ± 0.53"}, {"measurement": "mitochondrial oxygen consumption rate normalised", "setting": "0.4 µM", "result": "1.24 ± 0.73"}, {"measurement": "mitochondrial oxygen consumption rate normalised", "setting": "2 µM", "result": "-0.149 ± 1"}, {"measurement": "mitochondrial oxygen consumption rate normalised", "setting": "10 µM", "result": "0.548 ± 0.94"}]}, {"smiles": "CC(=O)O[C@H]1C[C@H](O[C@H]2[C@@H](O)C[C@H](O[C@H]3[C@@H](O)C[C@H](O[C@H]4CC[C@@]5(C)[C@H](CC[C@@H]6[C@@H]5C[C@@H](O)[C@]5(C)[C@@H](C7=CC(=O)OC7)CC[C@]65O)C4)O[C@@H]3C)O[C@@H]2C)O[C@H](C)[C@H]1O[C@@H]1O[C@H](CO)[C@@H](O)[C@H](O)[C@H]1O", "values": [{"measurement": "mitochondrial oxygen consumption rate normalised", "setting": "0.08 µM", "result": "-0.88 ± 0.81"}, {"measurement": "mitochondrial oxygen consumption rate normalised", "setting": "0.4 µM", "result": "-3.22 ± 1.3"}]}, {"smiles": "CCN1C[C@]2(COC)[C@H](O)C[C@H](OC)[C@@]34[C@@H]5C[C@@]6(O)[C@H](OC(=O)c7ccccc7)[C@@H]5[C@@](OC(C)=O)([C@@H]([C@H](OC)[C@H]23)[C@@H]14)[C@@H](O)[C@@H]6OC", "values": [{"measurement": "mitochondrial oxygen consumption rate normalised", "setting": "0.08 µM", "result": "-1.27 ± 0.64"}, {"measurement": "mitochondrial oxygen consumption rate normalised", "setting": "0.4 µM", "result": "0.916 ± 0.68"}, {"measurement": "mitochondrial oxygen consumption rate normalised", "setting": "2 µM", "result": "-0.205 ± 0.67"}, {"measurement": "mitochondrial oxygen consumption rate normalised", "setting": "10 µM", "result": "-1.19 ± 2.6"}]}, {"smiles": "CC(=O)Oc1ccc(Cl)c2cccnc12", "values": [{"measurement": "mitochondrial oxygen consumption rate normalised", "setting": "0.08 µM", "result": "1.68 ± 0.74"}, {"measurement": "mitochondrial oxygen consumption rate normalised", "setting": "0.4 µM", "result": "1.4 ± 1.5"}, {"measurement": "mitochondrial oxygen consumption rate normalised", "setting": "2 µM", "result": "1.41 ± 0.58"}, {"measurement": "mitochondrial oxygen consumption rate normalised", "setting": "10 µM", "result": "-4.99 ± 1.8"}]}, {"smiles": "S=C=NCc1ccccc1", "values": [{"measurement": "mitochondrial oxygen consumption rate normalised", "setting": "0.08 µM", "result": "0.549 ± 1.3"}, {"measurement": "mitochondrial oxygen consumption rate normalised", "setting": "0.4 µM", "result": "1.06 ± 1.3"}, {"measurement": "mitochondrial oxygen consumption rate normalised", "setting": "2 µM", "result": "0.157 ± 2.2"}]}, {"smiles": "O=c1[nH]c2ccccc2n1C1CCN(CCCC(c2ccc(F)cc2)c2ccc(F)cc2)CC1", "values": [{"measurement": "mitochondrial oxygen consumption rate normalised", "setting": "0.08 µM", "result": "0.0686 ± 1.5"}, {"measurement": "mitochondrial oxygen consumption rate normalised", "setting": "0.4 µM", "result": "0.719 ± 0.8"}, {"measurement": "mitochondrial oxygen consumption rate normalised", "setting": "2 µM", "result": "-0.247 ± 1"}, {"measurement": "mitochondrial oxygen consumption rate normalised", "setting": "10 µM", "result": "-2.41 ± 0.47"}]}, {"smiles": "COc1ccc(Cc2nccc3cc(OC)c(OC)cc23)cc1OC", "values": [{"measurement": "mitochondrial oxygen consumption rate normalised", "setting": "0.08 µM", "result": "0.452 ± 1"}, {"measurement": "mitochondrial oxygen consumption rate normalised", "setting": "0.4 µM", "result": "1.06 ± 1.4"}, {"measurement": "mitochondrial oxygen consumption rate normalised", "setting": "2 µM", "result": "0.739 ± 0.59"}, {"measurement": "mitochondrial oxygen consumption rate normalised", "setting": "10 µM", "result": "-0.208 ± 3.2"}]}, {"smiles": "COc1cc([C@@H]2c3cc4c(cc3[C@H](O)[C@H]3COC(=O)[C@H]23)OCO4)cc(OC)c1OC", "values": [{"measurement": "mitochondrial oxygen consumption rate normalised", "setting": "0.08 µM", "result": "-0.539 ± 1.6"}, {"measurement": "mitochondrial oxygen consumption rate normalised", "setting": "0.4 µM", "result": "-0.043 ± 0.98"}, {"measurement": "mitochondrial oxygen consumption rate normalised", "setting": "2 µM", "result": "0.427 ± 0.56"}, {"measurement": "mitochondrial oxygen consumption rate normalised", "setting": "10 µM", "result": "-0.617 ± 1.2"}]}]}
